Data published in PubChem BioAssay AID1259312 (Keith Lab, Institute of Cancer Science, University of …, 2017).
Out of some 4,500 compounds screened, about 200 (4.4%) were called active. What follows is part of a selection rich in actives, with near analogues and random picks from the rest. Unmarked numbers belong to inactive results.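 The calls were made as follows: active = cell survival measured by absorbance rises more than 2.5-fold over infected cells without compound; inactive = the rest.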

Test: survival after telomere uncapping, modulators, primary screen, cell-based (AID 1259312);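 also: virus expresses mutant telomerase RNA that uncaps telomeres and kills cells; compound added 2 days after infection so exposure lasts 3 days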
Conditions: HCT116 + Ad-hTR-mut, MTT, 5 d; at 10 µM, active compounds read high
`COCCNS(=O)(=O)c1ccccc1` gave a fold change of -1.41. In the case of `CC(=O)C(C(C)=O)C(C(C)=O)C(C)=O`, the fold change is reported as 3.14 (active). For `Cc1nn(-c2ccccc2)c(Cl)c1N=Nc1c(C)nn(-c2ccccc2)c1Cl`, the fold change was -1.52. With `COc1ccc(OC)c(N=Cc2cc(Cl)cc(Cl)c2O)c1` the fold change was “inactive”. Work on `Nc1nc(-c2ccc(Cl)c(Cl)c2)cs1` yielded a fold change of 1.69. `O=c1oc(-c2cccc(F)c2)nc2ccc(Br)cc12` showed a fold change of -1.47. With `N#CC1=C(N)Oc2[nH]c(=O)[nH]c(=O)c2C1c1cccnc1` (configuration not stated) the fold change was 1.23. Work on `COc1cc(C2C(C(=O)OC3CCCCC3)=C(C)NC3=C2C(=O)CC(C)(C)C3)cc(OC)c1OC` (configuration not stated) yielded a fold change of -1.82. For `Clc1ccc(-c2nnc(SCc3ccccc3)o2)c(Cl)c1`, the fold change was 2.08. Molecule `O=c1[nH]c(=O)n([C@@H]2O[C@H](CO)[C@@H](O)[C@H]2O)cc1Br` has a fold change of -3.23. With `S=c1[nH]nc(Cn2cnc3ccccc32)n1-c1ccccc1` the fold change was 1.13. Molecule `CC(C)OC(=O)/C(C#N)=C\c1cccn1C` has a fold change of -3.04. For `Oc1ccc2c(c1)c1c3n2CCNC3CCC1` (configuration not stated), the fold change was -1.09. `O=C1c2ccccc2NC2(C(=O)Nc3ccccc32)N1c1ccc2c(c1)oc1ccccc12` (configuration not stated) showed a fold change of 1.13. Work on `COc1ccc(S(=O)(=O)N2CCN(CCO)CC2)cc1` yielded a fold change of -1.24. In the case of `Cc1ccc2c(c1)-c1c(ssc1=S)C(C)(C)N2`, the fold change is reported as 2.39. With `O=C(O)CCCn1c(=O)n(CCCC(=O)O)c2ccccc21` the fold change was 3.81 (active). For `COc1ccc(S(=O)(=O)NC(C)C)cc1`, the fold change was -1.48. With `Clc1ccc(CSc2nnc(-c3ccccc3Cl)o2)c(Cl)c1` the fold change was 3.91 (active). For `CN(Cc1cc([N+](=O)[O-])c(O)c2ncccc12)C1CCCCC1`, the fold change was 3 (active). Work on `COc1ccc(S(=O)(=O)N2CCN(C)CC2)cc1` yielded a fold change of -1.28. With `O=C(O)CSc1nc(SCc2ccccc2)nc2ccccc12` the fold change was 1.5. Molecule `N=C(N)SCc1csc(N)n1` has a fold change of 1.98. Molecule `Cc1ccc(-c2noc(COc3ccc4c(c3)OCO4)n2)cc1` has a fold change of 1.5. `COc1ccc(Br)cc1C1C(C#N)=C(N)SC(N)=C1C#N` showed a fold change of -1.84. In the case of `NC(=O)c1cc2ccccc2o1`, the fold change is reported as 2.76 (active). `Cc1cccc(-c2cc(=O)c3cc(Br)ccc3o2)c1` gave a fold change of 1.11. With `O=[N+]([O-])c1ccc(Sc2nnnn2-c2ccccc2)c2cccnc12` the fold change was -73.2. For `O=S(=O)(Nc1ccncc1)c1ccc(Cl)cc1`, the fold change was -1.23. `CCSCCOC(=O)C1=C(C)NC2=C(C(=O)CCC2)C1c1ccsc1` (configuration not stated) showed a fold change of -1.16. Work on `O=C(ON1C(=O)CCC1=O)ON1C(=O)CCC1=O` yielded a fold change of -1.28. For `c1ccc2c(c1)c1ccccc1c1nc3c4ccccc4c4ccccc4c3nc21`, the fold change was 4.67 (active). Molecule `NCCNC(=O)c1nonc1N` has a fold change of 1.63. In the case of `CCc1nnc(NS(=O)(=O)c2ccc(N)cc2)s1`, the fold change is reported as 3.88 (active). `CC(=O)C(C(C)=O)=C1OC(=O)c2ccccc21` gave a fold change of 1.3. In the case of `Cn1nccc1C(=O)O`, the fold change is reported as 3.48 (active). With `Cc1ccc(-c2nnnn2C(C#N)=P(c2ccccc2)(c2ccccc2)c2ccccc2)cc1` the fold change was 2.78 (active). `CNc1oc(/C=C/c2ccccc2)nc1S(=O)(=O)c1ccc(Cl)cc1` gave a fold change of -1.12. Molecule `CSc1nnnn1-c1ccccc1` has a fold change of -1.25. `O=C(C[n+]1ccccc1)c1ccc(Br)cc1` gave a fold change of -1.26. In the case of `Cc1sc2ccccc2[n+]1CCCS(=O)(=O)[O-]`, the fold change is reported as 2.97 (active). With `CCc1sc(C(C2C(=O)CC(C)(C)CC2=O)C2C(=O)CC(C)(C)CC2=O)cc1[N+](=O)[O-]` the fold change was 3.11 (active). `c1ccc(CCn2c(CSc3nc4ccccc4o3)nc3ccccc32)cc1` gave a fold change of -1.06. In the case of `CC(=O)c1c(C)nc(-c2cccs2)n1O`, the fold change is reported as -1.92. With `O=[N+]([O-])c1ccc(Cl)cc1N1CCN(CCO)CC1` the fold change was 2.17. With `O=S(=O)(NCc1ccc2c(c1)OCO2)c1ccc2ccccc2c1` the fold change was -1.07. For `O=C(NC1CCCCCC1)C1CC1`, the fold change was -2.47. For `O=C(O)CN1C(=O)C(=O)c2cc(Br)ccc21`, the fold change was -1.45. `O=[N+]([O-])c1ccc(SCCO)c2ncccc12` showed a fold change of 1.52. For `Cc1cc(C)c(C#N)c(SCc2cc(=O)[nH][nH]2)n1`, the fold change was 3.11 (active). `Cc1cc(C)nc(Nc2ccc(N3CCOCC3)cc2)n1` gave a fold change of -1.54. For `O=[N+]([O-])c1ccc(N=Cc2cc(Br)cc([N+](=O)[O-])c2O)cc1`, the fold change was “inactive”. Molecule `Cc1nc2ccccc2nc1C` has a fold change of -2.23. With `Nc1nc(C=C(Cl)Cl)cs1` the fold change was 1.63. Molecule `CN(C)c1ccc(NC(=O)c2sc(=S)[nH]c2N)cc1` has a fold change of -1.46. For `O=[N+]([O-])c1ccc(N=Cc2cc(Br)cc(Br)c2O)c(O)c1`, the fold change was “inactive”. In the case of `CCCN(CCC)C(=O)C(=O)N(CCC)CCC`, the fold change is reported as -1.09. Molecule `O=[N+]([O-])c1cccc(S(=O)(=O)Nc2ccc(I)cc2)c1` has a fold change of 1.39. With `NNC(=O)c1ccc(COc2ccc3c(c2)CCC3)o1` the fold change was -1.37. Work on `O=S(=O)(Nc1cccnc1)c1cc(Cl)ccc1Cl` yielded a fold change of 1.16. `CN(CCCN1c2ccccc2CCc2ccccc21)c1nc(-c2ccc(F)cc2)cs1` showed a fold change of -1.32. `CC(C)N1C=C(Cc2cccnc2)C2=C(C1)C(c1cccnc1)C(C#N)=C(N)O2` (configuration not stated) gave a fold change of 2.25. With `C(=C/c1ccccc1)/CN1CCN(Cn2nnc3ccccc32)CC1` the fold change was -1.33. `O=[N+]([O-])c1ccc(Nc2ccc(O)cc2)c([N+](=O)[O-])c1` gave a fold change of -1.07. In the case of `O=C1c2ccccc2NC2(C(=O)Nc3ccccc32)N1CCOc1ccccc1` (configuration not stated), the fold change is reported as 1.15. Work on `CCSc1ccc(Sc2ccc(SCC)s2)s1` yielded a fold change of -1.05. `Cc1ccc(C2C(C#N)=C(N)OC3=C2C(=O)CCC3)o1` (configuration not stated) gave a fold change of -2.21.
